In the library only some 2.2% were active in any assay of this set; here they are far more common.
KLF5 inhibitor = suppresses KLF5 promoter-driven expression; DLD-1 KLF5 promoter-luciferase reporter, luminescence; inhibition, % at 5 µM; 290,000 tested, 0.23% active; AID 1700;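 active = inhibition above a per-plate limit of that plate's mean compound inhibition plus 3 SD, cut at about 60% in these data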;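 note: higher means less KLF5 promoter-driven luciferase light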
aSyn 5UTR inh = MLPCN primary screen, SNCA 5' untranslated region; inhibition, % (tested at 7.5 µM); alpha-synuclein 5'UTR reporter, inhibitor activity; 300,000 tested, 0.82% active; AID 1813; in the data active = inhibition above about 60%;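 note: H4 neuroglioblastoma cells stably carrying SNCA 5'UTR luciferase fusion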
Ba/F3 V617F tox = lowers viability of Ba/F3 cells expressing EpoR and JAK2V617F; inhibition, % at 5.6 µM; 220,000 tested, 1.1% active; ATP luminescence;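 active = inhibition above the campaign mean plus 3 SD over all tested compounds, cut at about 24% in these data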;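 note: cytokine-independent growth of Ba/F3 cells driven by EpoR plus mutant JAK2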
IEC-6 cytotox = counter-screen for KLF5 inhibitors: cytotoxicity in IEC-6 cells. IEC-6 cytotoxicity, luminescence viability. inhibition, % at 5 µM. 290,000 tested, 0.78% active; in the data active = inhibition above about 22%
BaF3 parental = counter-screen for JAK2V617F inhibitors: parental Ba/F3 viability inhibitors; CellTiter-Glo ATP luminescence; inhibition, % at 5.6 µM; 220,000 tested, 1.1% active; AID 1486;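 active = inhibition above a per-campaign cutoff, the mean inhibition of all tested compounds plus 3 SD, cut at about 27% in these data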
APP 5UTR inh = APP translation inhibition | inhibition, % at 2 µM | 190,000 tested, 0.82% active | AID 1285 | SH-SY5Y APP 5'UTR-luciferase reporter, luminescence;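 active = inhibition above a set limit, derived from the sample mean plus 3 SD, cut at about 45% in these data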
Numbers stand for hits; n = inactive; x = no result shown.

SMILES	KLF5 inhibitor	aSyn 5UTR inh	Ba/F3 V617F tox	IEC-6 cytotox	BaF3 parental	APP 5UTR inh
CC(=O)n1cc(/C=N/NC(=O)c2sc(C)nc2C)c2ccccc21	n	n	n	n	n	n
CN1/C(=C\C(=O)COC(=O)c2ccc(O)c(O)c2)C(C)(C)c2ccccc21	n	n	52	n	51	n
Cc1cc(NC(=O)CCC(=O)N(Cc2ccco2)C2(C(=O)NC3CCCCC3)CCN(C)CC2)no1	n	n	n	n	89	n
CSc1nnc(NC(=O)c2nc(S(=O)(=O)Cc3ccccc3F)ncc2Cl)s1	n	n	x	n	x	x
CC(=O)c1c(N2CCCCC2)nc(=S)n(-c2ccccc2)c1C	n	n	n	n	41	n
O=C(NCCN1CCOCC1)C(=O)NCC1OCCN1S(=O)(=O)c1ccc(F)cc1 (stereo not drawn)	n	n	x	n	x	x
CCN(CC)c1ccc(N=Cc2c(C)[nH]c3ccccc23)cc1	n	63	n	n	n	n
Cc1cc(S(=O)(=O)NC(C)C)ccc1OCC(=O)NCc1ccccc1	n	n	n	n	n	n
Cc1ccc(N2C(=O)CC(C)(C)CC2=O)cc1Cl	n	n	x	n	x	x
COc1cc2c(cc1OC)-c1cc3ccc4c(c3c[n+]1CC2)OCO4	n	n	49	n	57	n
Cc1ccccc1-c1noc(-c2ccccc2C(=O)NCC2CCCO2)n1 (stereo not drawn)	n	x	n	n	62	x
Brc1ccc(-c2c[n+]3c(n2-c2ccccc2)SCC3)cc1	n	n	64	n	59	x
NC(=O)c1c(NC(=O)c2ccccc2F)sc2c1CCCC2	n	n	x	n	x	x
CC1=[N+](C)c2ccc3ccccc3c2C1(C)C	n	n	53	n	54	n
O=C(CSc1nnc(Cn2nnc3ccccc32)o1)N(Cc1ccc(F)cc1)c1ccccc1	n	n	n	n	41	n
Cc1onc(-c2ccccc2)c1C(=O)NC(=S)NNC(=O)c1ccccc1O	n	62.6	101.1	n	83.5	n
CCc1ccc(/C=N/NC(=O)c2cc(C3CC3)nc3ccc(Br)cc23)s1	n	n	n	n	n	72
COc1ccc(C2N=C(N)N=C(N)N2c2ccc(C)cc2)cc1 (stereo not drawn)	n	n	n	n	n	n
CCC(=O)NCCc1nc2cc(NC(=O)c3cccc([N+](=O)[O-])c3)ccc2n1C	n	n	x	n	x	x
O=c1[nH]c2ccc(S(=O)(=O)N3CCCCC3)cc2s1	n	n	x	n	x	x
COc1cc(/C=N/NC(=S)Nc2cccc(C(=O)O)c2)ccc1O	n	70	n	n	n	n
CCN1CCN(Cc2ccc(NC(=O)c3ccc(C)c(NC(=O)c4ccno4)c3)cc2C(F)(F)F)CC1	x	67	x	x	x	x
COc1cc(CNC2CCCC2)cc(Cl)c1OCc1ccccc1F	n	n	n	n	n	n
CC(/C=C1\SC(=S)N(CCCC(=O)Nc2ccc(C(=O)O)cc2)C1=O)=C\c1ccccc1	n	n	n	n	n	n
Cc1ccc(OCCNC(=O)c2ccc(NC(=O)CC3SC(N4CCCC4)=NC3=O)cc2)cc1 (stereo not drawn)	x	n	x	x	x	x
SMILES	KLF5 inhibitor	aSyn 5UTR inh	Ba/F3 V617F tox	IEC-6 cytotox	BaF3 parental	APP 5UTR inh
C=CCn1c(C)c(/C=C/c2cc[n+](C)cc2)c2ccccc21	n	n	x	n	x	x
Cn1nc(C(C)(C)C)cc1C(=O)NCc1cc(F)cc2c1OCOC2	n	n	44	n	57	x
COc1ccc(N2C(=O)c3ccccc3NC2c2ccccc2O)cc1 (stereo not drawn)	n	n	x	n	x	x
CCC(C)NC(=O)CSc1nc2c(sc(=S)n2Cc2ccco2)c(=O)n1-c1ccccc1 (stereo not drawn)	n	n	n	n	n	67.8
CCN(CC)S(=O)(=O)c1ccc(N2CCOCC2)c(NC(=O)c2cc3ccccc3oc2=O)c1	n	n	x	n	x	x
COc1ccc2nc(N=Nc3ccc(O)c4ccccc34)sc2c1	n	n	n	n	n	74
CCN(CC)CCSc1nnc2c3cc(C)ccc3n(Cc3ccccc3)c2n1	n	n	25	n	33	x
O=C(Nc1ccc(Cl)cc1C(=O)N1CCCC1)c1cccc([N+](=O)[O-])c1	n	n	n	n	n	n
COc1ccc(N2C(N)=NC(N)=NC23CCCC3)cc1	n	n	57	n	64	n
Cn1c(N=Nc2ccccc2)nc2ccccc21	n	n	31	38	31	n
CCn1c2ccccc2c2cc(/C=N/NC(=O)c3ccccc3C)ccc21	n	n	n	n	n	79
CCOC(=O)C(C)Oc1cccc2c(=O)n(CC(=O)NCc3ccc4c(c3)OCO4)ccc12 (stereo not drawn)	n	65	59	n	42	n
O=[N+]([O-])c1cc(/C=N/n2cnnc2)ccc1N1CCCC1	n	65.5	n	n	n	n
Cc1ccc(C(=O)O/N=C/c2c(N3CCOCC3)n(C)c3ccccc23)cc1	n	77	n	n	n	70
Cc1ccc2nc(NC(=O)CSCC(=O)OCC(=O)c3ccc(Br)cc3)sc2c1	n	83	n	n	n	n
COc1ccc2sc3c(=O)[nH]c4ccccc4c3c2c1	n	63.0	n	n	n	n
CCN(CC)C(=O)CC(c1ccc(F)cc1)c1ccc(OC)cc1 (stereo not drawn)	n	n	n	n	n	n
COc1ccc(CNC(=O)COC(=O)CN2C(=O)COc3ccccc32)cc1	x	n	x	x	x	x
Cc1ccc(-c2c[n+](CC(=O)c3ccc(Br)cc3)c3n2CCCCC3)cc1	n	n	77	n	69	n
C=CCn1c(Cc2cccs2)nnc1SCC(=O)Nc1ccc(C(=O)OCC)cc1	n	n	n	n	n	47
Cc1ccc(NC(=S)N(Cc2cccc(Br)c2)CC2CCC(C(=O)O)CC2)cc1 (stereo not drawn)	n	n	n	n	n	n
CCn1c(O)c(/C=C2\C=NN=C2c2ccccc2)sc1=S	n	67	n	n	n	x
Cc1ccccc1C(=O)Nc1ccc(Cl)cn1	n	n	n	n	n	n
Cc1ccc(-c2nnn(CC(=O)NC3CC4CCC3C4)n2)cc1 (stereo not drawn)	n	n	n	n	n	n
Cn1c(=O)oc2cc(S(=O)(=O)N3CCc4ccccc43)ccc21	n	n	n	n	n	x
SMILES	KLF5 inhibitor	aSyn 5UTR inh	Ba/F3 V617F tox	IEC-6 cytotox	BaF3 parental	APP 5UTR inh
COc1ccc(-n2c(-c3ccccc3)nnc2-c2ccc(Cl)cc2)cc1	n	n	n	n	n	n
Cc1c(NC(=O)CC(=O)Nc2c(C)n(C)n(-c3ccccc3)c2=O)c(=O)n(-c2ccccc2)n1C	n	n	n	n	n	n
Fc1ccc(F)c(CNc2ncnc3cc(Cl)ccc23)c1	n	n	x	n	x	x
COc1ccc(-c2nn(C)c(=O)c3ccccc23)cc1CNC(=O)CN1CCOCC1	n	n	n	n	n	n
COc1ccc(-c2cc(C(=O)N3CCOCC3)no2)cc1	n	73	x	n	x	x
CCOC(=O)c1c(C)nc2cc(C)ccn12	n	n	n	n	n	n

Screens from PubChem BioAssay.
